The campaign covered roughly 320,000 compounds. About 3,300 (1%) were called active. The sample holds actives, similar compounds and a random draw of the others, so the mix is not that of the screen.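 Rule for the calls: active = every valid replicate shows activation above 250% relative to neutral control wells; inactive = the rest, any valid replicate at or below 250%.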
assay: restored growth of temperature-sensitive Mot1-301 yeast – S. cerevisiae, ATP luminescence, 38.5C, SUMOylation pathway inhibitor project, primary screen (AID 2716);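 note: OY570 slx delta 5 strain wells were the positive control but not used for scaling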; conditions: S. cerevisiae Mot1-301 growth rescue, at 18.8 µM, active compounds read high, percent above DMSO median, 100 means doubled

With `COCCCN1C(=O)c2ccc(C(=O)OCC(=O)NCc3ccccc3OC)cc2C1=O` as the compound, how does the growth rescue read?
Its growth rescue is -4.61% (inactive).

For `O=C(COC(=O)c1ccc(N2CCCC2=O)cc1)c1ccc(OC(F)F)cc1`, which growth rescue is on record?
The growth rescue was -26.3% (inactive).

Which growth rescue does the source give for `COc1ccc(NC(=O)c2cc3nc(-c4ccccc4)cc(C)n3n2)cc1OC` here?
Its growth rescue is 50% (inactive).

For `Cc1ccc(S(=O)(=O)N(C)C)cc1NC(=O)COC(=O)C1COc2ccccc2O1` (stereo not drawn), which growth rescue is on record?
Its growth rescue is -1.18% (inactive).

Which growth rescue does the source give for `COCCn1c(C)cc(C(=O)CSc2nnc(C3CC3)n2C2CC2)c1C` here?
The growth rescue was 9.96% (inactive).

With `CN1CCN(C(=O)C2C3C=CC(C3)C2C(=O)O)CC1` (stereo not drawn) as the compound, how does the growth rescue read?
The growth rescue was 0.946% (inactive).

Which growth rescue does the source give for `COc1ccc(C(C(=O)NC2CCCCC2)N(C(=O)c2snc(C(N)=O)c2N)c2ccccc2OC)cc1` (stereo not drawn) here?
The growth rescue was -0.518% (inactive).

Which growth rescue does the source give for `COc1ccc(Cc2nnc(SCC(=O)N(c3ccccc3)C(C)C)n(N)c2=O)cc1` here?
Its growth rescue is 2.77% (inactive).

With `CS(=O)(=O)N(CC(=O)N/N=C/c1ccccn1)c1ccc(Oc2ccccc2)cc1` as the compound, how does the growth rescue read?
The growth rescue was 6.74% (inactive).

For `CCOC(=O)C1CCN(C(=O)c2cccc(S(=O)(=O)N(CC)c3ccccc3)c2)CC1`, which growth rescue is on record?
Its growth rescue is -7.37% (inactive).

With `CNS(=O)(=O)c1ccc(NC(=O)Nc2ccc3c(c2)OCO3)cc1` as the compound, how does the growth rescue read?
The growth rescue was -8% (inactive).

Which growth rescue does the source give for `COc1ccccc1CCNC(=O)C(=O)NCCC1CCCCN1S(=O)(=O)c1cccs1` (stereo not drawn) here?
Its growth rescue is -12.1% (inactive).

For `N#CC(C#N)=CN=c1ccn(Cc2ccc(Cl)cc2Cl)cc1`, which growth rescue is on record?
The growth rescue was 813% (active).

With `O=C(NCCN1CCOCC1)/C(=C/c1ccc(F)cc1)NC(=O)c1ccccc1` as the compound, how does the growth rescue read?
Its growth rescue is 93.9% (inactive).

Which growth rescue does the source give for `O=C(c1cccnc1)N1CCN(S(=O)(=O)c2cccs2)CC1` here?
The growth rescue was -2.05% (inactive).

Which growth rescue does the source give for `Cc1ccc(/C=N/NC(=O)c2sccc2OCc2ccc(F)cc2)cc1` here?
Its growth rescue is 17.9% (inactive).

With `O=C(c1ccc(N2CCOCC2)c([N+](=O)[O-])c1)N1CCN(c2ccccc2F)CC1` as the compound, how does the growth rescue read?
The growth rescue was -2.08% (inactive).

With `Cc1ccc(NC(=O)Nc2cccc(C(F)(F)F)c2)nc1` as the compound, how does the growth rescue read?
Its growth rescue is 471% (active).

For `COC(=O)c1cc(S(=O)(=O)Nc2ccc(C)c(F)c2)c[nH]1`, which growth rescue is on record?
Its growth rescue is -5.05% (inactive).

Which growth rescue does the source give for `COCCCN1C(=O)c2ccc(C(=O)Nc3ccc(OC)cc3OC)cc2C1=O` here?
Its growth rescue is 994% (active).

Which growth rescue does the source give for `COc1cc(OC)cc(C(=O)NCC(=O)OCC(=O)NC(C)CCc2ccccc2)c1` (stereo not drawn) here?
The growth rescue was -11.2% (inactive).

With `Cc1cccc(NC(=S)N(CCN(C)C)C(C)c2ccco2)c1` (stereo not drawn) as the compound, how does the growth rescue read?
Its growth rescue is 58.7% (inactive).

With `COc1ccc(C(=O)NCC2CCCN2S(=O)(=O)c2cccs2)cc1OC` (stereo not drawn) as the compound, how does the growth rescue read?
Its growth rescue is 134% (inactive).

Which growth rescue does the source give for `CCCCn1c(SCC(=O)NCCc2ccc(OC)c(OC)c2)nc2c1c(=O)n(C)c(=O)n2C` here?
Its growth rescue is -22.4% (inactive).

Which growth rescue does the source give for `CCOC(=O)C1(Cc2cccc(OC)c2)CCCN(S(=O)(=O)c2cccnc2)C1` (stereo not drawn) here?
The growth rescue was 568% (active).

Which growth rescue does the source give for `CCOC(=O)C(NC(C)=O)C(=O)Nc1ccc(OC)cc1` (stereo not drawn) here?
Its growth rescue is 5.5% (inactive).

Which growth rescue does the source give for `COc1ccc(NC(=O)CSc2ccc(-c3ccco3)nn2)c(OC)c1` here?
The growth rescue was -3.7% (inactive).

For `CC(C)Oc1ccc(Oc2ccc(C(F)(F)F)cn2)cc1`, which growth rescue is on record?
The growth rescue was 21.9% (inactive).

For `COc1ccc(/C(C)=N/NC(=O)CCC(=O)Nc2ccc(Cl)cc2Cl)c(OC)c1`, which growth rescue is on record?
The growth rescue was 28.5% (inactive).

For `CCOC(=O)COc1ccc([N+](=O)[O-])cc1`, which growth rescue is on record?
Its growth rescue is 319% (inactive).

With `O=C(Nc1cccc(F)c1)NC1CCCCCCC1` as the compound, how does the growth rescue read?
The growth rescue was 2.77% (inactive).

With `O=C(/C=C/c1cnc2ccccc2n1)NC1CCCCCC1` as the compound, how does the growth rescue read?
The growth rescue was 26.5% (inactive).

With `COc1ccccc1CC(=O)Nc1ccc([N+](=O)[O-])cc1OC` as the compound, how does the growth rescue read?
Its growth rescue is -7.23% (inactive).

Which growth rescue does the source give for `Cc1ccc2c(c1)N(CC(=O)N1CCOCC1)C(=O)CO2` here?
Its growth rescue is 4.76% (inactive).

For `COc1ccc(/C=C(/CC(=O)Nc2ccc(C)cc2)c2nc3ccccc3s2)cc1`, which growth rescue is on record?
Its growth rescue is 7.28% (inactive).

Which growth rescue does the source give for `O=c1c2cc([N+](=O)[O-])ccc2nc2n1CCC2` here?
The growth rescue was 12% (inactive).

With `CCn1c(SCC(=O)Nc2ccc(S(=O)(=O)Nc3onc(C)c3C)cc2)nnc1-c1ccccc1` as the compound, how does the growth rescue read?
The growth rescue was 8.66% (inactive).

With `COc1ccnc2c1c(=O)n(Cc1cccc(F)c1)c(=O)n2C` as the compound, how does the growth rescue read?
Its growth rescue is 95.4% (inactive).

With `CCC(=O)Nc1ccc(C(=O)CSc2nnc(CNc3ccc(Cl)cc3)o2)cc1OC` as the compound, how does the growth rescue read?
Its growth rescue is -12.4% (inactive).

With `COc1ccc(CNC(=O)COC(=O)c2ccc(C)c(S(=O)(=O)N3CCOCC3)c2)cc1OC` as the compound, how does the growth rescue read?
The growth rescue was -6.82% (inactive).

For `CCc1c(C)nc(N2CCN(Cc3ccccc3)CC2)[nH]c1=O`, which growth rescue is on record?
Its growth rescue is 1390% (active).

For `CNS(=O)(=O)c1cnccc1N1CCN(c2cccc(C)c2)CC1`, which growth rescue is on record?
The growth rescue was -3.12% (inactive).

Which growth rescue does the source give for `COc1ccc(S(=O)(=O)N2CCCCCC2)cc1NC(=O)Cc1ccc(OC)c(OC)c1` here?
The growth rescue was -10.8% (inactive).

With `CC(C)c1cc(C(=O)N/N=C/C(Br)=C/c2ccccc2)n[nH]1` as the compound, how does the growth rescue read?
The growth rescue was 457% (active).

Which growth rescue does the source give for `Cc1cc(C)nc(N/N=C/c2ccc([N+](=O)[O-])o2)n1` here?
Its growth rescue is -7.8% (inactive).

For `C/[N+]([O-])=C\c1ccc([N+](=O)[O-])o1`, which growth rescue is on record?
Its growth rescue is 330% (active).

Which growth rescue does the source give for `Cc1ccccc1NC(=O)C(C)OC(=O)CCC(=O)N(CC(C)C)c1c(N)n(CC(C)C)c(=O)[nH]c1=O` (stereo not drawn) here?
Its growth rescue is -16.2% (inactive).

With `Cc1ccc(-c2cn3cc(C)ccc3n2)cc1` as the compound, how does the growth rescue read?
The growth rescue was 297% (active).

For `CSc1nc2ccc(NC(=O)c3c(F)cccc3F)cc2s1`, which growth rescue is on record?
The growth rescue was 423% (active).

For `C/C(CC(=O)NC(C)c1ccccc1)=N\NC(N)=S` (stereo not drawn), which growth rescue is on record?
The growth rescue was 317% (active).

For `COc1cc(-c2nc(S(=O)(=O)c3ccc(Cl)cc3)c(N(C)C)o2)cc(OC)c1OC`, which growth rescue is on record?
Its growth rescue is 9.48% (inactive).

With `COc1ccccc1OC(C)C(=O)Nc1ccc(S(=O)(=O)Nc2nccs2)cc1` (stereo not drawn) as the compound, how does the growth rescue read?
The growth rescue was 7.27% (inactive).

With `O=C(c1cccc(F)c1)N1CCC(O)(c2cccnc2)CC1` as the compound, how does the growth rescue read?
Its growth rescue is 16% (inactive).

For `CCc1cc(=O)oc2cc(C)cc(OCC(=O)N3CCC[C@@H]3C(=O)O)c12`, which growth rescue is on record?
The growth rescue was 694% (active).

For `CC(C)CCNC(=O)Cn1c(=O)oc2cc(S(=O)(=O)N3CC(C)CC(C)C3)ccc21` (stereo not drawn), which growth rescue is on record?
Its growth rescue is 608% (active).

For `CCCCNC(=O)CN1C(=O)NC(Cc2ccccc2)(Cc2ccccc2)C1=O`, which growth rescue is on record?
The growth rescue was -4.3% (inactive).

Which growth rescue does the source give for `Cc1c(C(N)=O)sc2ncn(CCOc3ccccc3)c(=O)c12` here?
Its growth rescue is -2.19% (inactive).

Which growth rescue does the source give for `O=C(OCC(=O)N1CCOCC1)c1ccc(N2CCOCC2)c([N+](=O)[O-])c1` here?
Its growth rescue is 15.5% (inactive).
